The whole screen tested about 120,000 compounds, of which about 5,300 (4.4%) were called active. About 22% were inconclusive and are not listed. Shown is part of a subset that was picked to be rich in actives. Unmarked numbers belong to inactive results. The call rests on the fitted dose curve; in most records, active means well fitted inhibition curve with a large enough effect; inconclusive means small, poorly fitted or top-dose-only effect; inactive means no such curve, though single readings can be large or run the other way.

The source of these data is PubChem BioAssay AID1347417 (National Center for Advancing Translational Sciences (NCATS), 2020).
Potency means the concentration at half of the fitted maximal effect.

This experiment is described as follows: qHTS Primary assay for Inhibitors of Plasmodium falciparum Dd2 growth in vitro. Further: nearly all actives have a fitted effect of over 65% in size.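 On activity, negative = inhibition: plate controls were DMSO vehicle for no effect and reference drug for full effect.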 As to conditions: P. falciparum Dd2 growth, SYBR Green, 72 h; series mostly up to 28.9 µM; activity, negative = inhibition: at the top concentration. Put shortly:
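Readout: SYBR Green fluorescence, 485 nm excitation, 535 nm emission, after ~16 h lysis at 37C. Before that, Dd2-infected red cells (2.5% hematocrit) grew 72 h with compound, 29 uM top final concentration.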
Turning to `CCn1nccc1C(=O)N1CCCC(c2nc(-c3cccnc3)no2)CCNC(=O)CC1` (configuration not stated), the “activity, negative = inhibition” value is 6.57%. Turning to `COc1ccc(C(=O)N[C@H](c2cnn(C)c2)C2CC(O)C2)c(F)c1F` (some centres not stated), the “activity, negative = inhibition” value is -3.56%. Consider `O=C(O)CN1CC2(CCC1=O)CCN(C(=O)C1CNC(=O)C1)CC2` (configuration not stated), for which the “activity, negative = inhibition” value is -11.9%. Regarding `Cc1ccc(-c2cn3c(n2)sc2cc(C(=O)NCCCc4ccccc4)ccc23)cc1`, the “activity, negative = inhibition” value was -4.39%. Take `Cc1cccc(CN2CCCN(Cc3ccncc3)C(c3ccccc3)CC(=O)NCC2)c1` (configuration not stated): the Potency is 1.26 µM (active). With `CCCNC(=O)[C@@H]1Cc2cn(Cc3cc(C)on3)c3cccc(c23)[C@H](CC(C)C)N1`, the “activity, negative = inhibition” value is -0.167% [at 44.1 µM]. `CS(=O)(=O)N(C1CCOCC1)C1CCN(C(=O)CC2CCCC2)CC1`: the “activity, negative = inhibition” value is 36.5%. With `C[S+](=O)([O-])c1ccc(CC(=O)N2CC(CNC(=O)C3CC3)C3(C2)CN(c2ccccc2)C3)cc1` (configuration not stated), the “activity, negative = inhibition” value was 18%. Turning to `O=C(c1cccc(Cl)c1)N1CCC2(CC1)NCc1ccccc1NC2=O`, the “activity, negative = inhibition” value is 13.6%. With `O=C(c1nc(-c2cccnc2)c2cnccn12)N1CCN(c2ncccn2)CC1`, the Potency result is “inactive”. On to `COc1ccc(-c2nccc3c(=O)cc(N(C)c4ccccc4)oc23)cn1`, for which the “outcome” value was “inactive [at 44.1 µM]”. As to `Cc1ccc2ncc(C(=O)Nc3ccc(OC(F)(F)F)cc3)c(=O)n2c1`, the “activity, negative = inhibition” value was 5.38%. For the compound `O=C(C1CCCC1)N1Cc2ccccc2CC2(CCCCN2CC2CCNCC2)C1` (configuration not stated), the Potency was 5.01 µM (active). `Cc1ccccc1C(=O)N[C@@H]1CN(c2ncccn2)C[C@H]1CO`: the “activity, negative = inhibition” value was 15.2%. Take `COCc1nncn1C1CCN(C(=O)c2ccccc2OC(F)(F)F)CC1`: the Potency is 10 µM (active). On to `CCCCNC(=O)C1CCCN(c2nnc(C)c3c(C)n(-c4ccc(Cl)cc4)nc23)C1` (configuration not stated), for which the “activity, negative = inhibition” value was -16%. As to `CCc1cc(=O)n(CC(=O)Nc2ccc(OC)c(OC)c2)c(N2CCOCC2)n1`, the compound was called inactive. Take `O=C(c1cn2ccsc2n1)N1CCn2nc(C(O)c3ccccc3)cc2C1` (configuration not stated): the “activity, negative = inhibition” value was -8.57%. As to `COC(=O)N1CCC2(CC1)C(=NC1CCCC1)NC(=O)N2c1cc(F)cc(F)c1`, the “activity, negative = inhibition” value is 0.0213%. Consider `COc1ccccc1-c1cc(-c2cn[nH]c2)c2onc(C)c2n1`, for which the “outcome” value was “inactive [at 44.1 µM]”. Consider `CCN1C(=O)COC[C@@H]1C(O)c1ccc(NC(=O)Cc2ccc(OC)cc2)cc1` (some centres not stated), for which the “activity, negative = inhibition” value is 7.62% [at 44.1 µM]. On the same count and under the same terms, then `CCCN1CCc2nc(N3CCN(C)CC3)ncc2C1`, with 36.4% [at 5.79 µM]. With `Cc1cccc(C)c1-n1ncc(C(=O)NCCCN2CCCCC2)c1C1CCN(C(=O)OC(C)(C)C)CC1`, the Potency is 8.91 µM (active). `COc1cccc(CNCc2c(C(=O)O)n(Cc3ccc(C)cc3)c3cc(C)ccc23)c1OC`: the Potency is 10 µM (active). In the case of `COc1ccc(OCc2nc(C)c(CCO)c(=O)n2CC(=O)Nc2ccccc2C)cc1`, the “activity, negative = inhibition” value is 0.0593%. On to `NC(=O)CCNC(=O)C1=C[C@@H](NC(=O)CC2(CC(=O)O)CCCC2)[C@@H](O)[C@H](O)C1`, for which the “activity, negative = inhibition” value is 1.07% [at 44.1 µM]. Regarding `COC(=O)c1scc(-c2ccc(C)cc2)c1S(=O)(=O)Nc1cc(Cl)c(OC)cc1OC`, the Potency is 8.91 µM (active).
